Here are results for 14 compounds from PubChem BioAssay.

Calls of active or inactive are those of the source.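 How the source made its calls, unless noted: active means visual image review flags a hit and inhibition of aggregation exceeds 20%; inconclusive means visual hit but inhibition at or below 20%; inactive means no hit on visual image review.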

The nature of assay [1]: inhibitors of TNFa-induced NFkB p65 translocation, primary screen, imaging, HUVEC, MLSMR starter and 10KST1 sets (AID 438;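 active means inhibition above 20% together with a positive visual image hit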;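 further: compound added about 3h40 before a 20 min TNFalpha stimulation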;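 on inhibition: signal is the nuclear over cytoplasmic p65 intensity ratio per well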). The following applies: HUVEC TNFa-induced p65 nuclear translocation; cell count: measured here: nuclei count (cytotoxicity indicator), at 2.08 µM; inhibition: at 2 µM, stronger effect = higher value, 0% TNFa-plus-vehicle, 100% no-TNFa wells.
Assay [2] can be described thus: inhibitors of mutant huntingtin aggregation, primary screen, imaging, exon1htt(103Q)mCFP cells, high-content imaging (AID 483).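 Further: compound exposure lasted 3 days before fixation.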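 On nuclei count: percent of the per-plate median nuclei count of sample wells.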 The following applies: exon1htt(103Q)mCFP cell line, aggregate imaging, at 2 µM; inhibition of aggregation: stronger effect = higher value; nuclei count: measured here: cell count, toxicity.
A short description of assay [3]: inhibitors of E-selectin induction by TNFa, primary screen, imaging, HUVEC, immunofluorescence, MLSMR starter and 10KST1 sets (AID 487;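 active means visually confirmed hit in the image check and inhibition above 20%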;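 on inhibition: signal is fraction of cell area covered by stained E-selectin grains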;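 on nuclei count: 100% = median nuclei count of all wells on the same plate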). The following applies: HUVEC TNFalpha-induced E-selectin immunofluorescence imaging, at 2 µM; inhibition: stronger effect = higher value; nuclei count: measured here: cell number, toxicity.
Assay [4] deals with Voltage-gated potassium channel subunit beta-2 (Rattus norvegicus) (UniProt P62483). Put plainly: KvBeta enzyme negative modulators, primary screen, biochemical, NADPH fluorescence (AID 622;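 active means fluorescence slope higher than the sample average by over 3 SD, cut at about -0.22 in these data, passing the limit was not always enough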;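 further: slope of raw intensity against log time taken from 70 to 1610 s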). The following applies: recombinant KvBeta, 4-cyanobenzaldehyde reduction, at 10 µM, stronger effect = higher value.
Voltage-gated potassium channel subunit beta-2 (Rattus norvegicus), sequence (P62483 whole entry, looked up): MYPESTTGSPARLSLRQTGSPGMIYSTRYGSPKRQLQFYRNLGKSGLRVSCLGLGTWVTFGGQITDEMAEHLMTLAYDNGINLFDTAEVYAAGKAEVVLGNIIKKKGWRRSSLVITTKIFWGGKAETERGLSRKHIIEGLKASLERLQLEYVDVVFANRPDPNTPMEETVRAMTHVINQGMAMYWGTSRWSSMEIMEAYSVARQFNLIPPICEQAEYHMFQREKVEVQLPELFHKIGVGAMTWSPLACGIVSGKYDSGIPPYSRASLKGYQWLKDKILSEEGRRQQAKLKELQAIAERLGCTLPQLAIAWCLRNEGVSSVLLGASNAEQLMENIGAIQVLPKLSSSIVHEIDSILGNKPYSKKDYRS
Assay [5] has the same target. Put plainly: KvBeta positive modulators, primary screen, biochemical, NADPH fluorescence (AID 623;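 active means NADPH fluorescence slope more negative than the mean of all samples by about 3 SD, 99.7% confidence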;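 further: fluorescence intensity change per second fitted from 20 to 320 s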). To be noted: Recombinant KvBeta, NADPH fluorescence decrease slope, 10 min; at 10 µM; stronger effect = lower value.
The target of assay [6] is Alpha-2C adrenergic receptor (Homo sapiens) (UniProt P18825). Nature of the assay: modulators of alpha2C/GIRK thallium flux, primary screen, cell-based, HEK293 alpha2C/GIRK1/2 (AID 624;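 active means fluorescence slope after compound addition differing from the mean of all screened samples at 99.7% confidence, in either direction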;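 further: slope of fluorescence ratio to pre-addition baseline per second over 15 to 24 s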). The following applies: thallium flux BTC fluorescence, at 10 µM, actives lie on both sides.
Alpha-2C adrenergic receptor (Homo sapiens), sequence (P18825 whole entry, looked up): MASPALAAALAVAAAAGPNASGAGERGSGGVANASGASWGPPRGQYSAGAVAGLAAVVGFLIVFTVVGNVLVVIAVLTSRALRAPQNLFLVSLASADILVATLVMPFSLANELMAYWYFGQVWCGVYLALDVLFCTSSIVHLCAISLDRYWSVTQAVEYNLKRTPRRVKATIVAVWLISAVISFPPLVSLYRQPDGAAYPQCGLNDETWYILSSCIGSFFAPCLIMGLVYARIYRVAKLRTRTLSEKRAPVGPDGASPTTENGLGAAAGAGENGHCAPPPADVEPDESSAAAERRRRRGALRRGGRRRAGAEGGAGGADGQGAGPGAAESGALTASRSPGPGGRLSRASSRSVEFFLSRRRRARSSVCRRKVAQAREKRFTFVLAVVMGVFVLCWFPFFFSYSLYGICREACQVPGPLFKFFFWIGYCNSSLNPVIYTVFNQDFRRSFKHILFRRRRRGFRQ
Assay [7] can be described thus: inhibitors of Sendai virus-induced IRF3 signaling, primary screen, TLR/RLR signaling modifier project, cell-based, Sendai virus stimulus, luciferase, 10K MLSCN set (AID 602276;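 active means inhibition at or above 50% at 10 µM; inactive means inhibition below 50%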;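 further: firefly luciferase from ISG56 promoter only with Renilla not read in this screen; 0% = Sendai virus plus DMSO and 100% = medium plus DMSO without virus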). To be noted: HEK293 RL24 IRF3 luciferase reporter, at 10 µM, stronger effect = higher value.
The nature of assay [8]: inhibitors of poly I:C-induced TLR3 signaling, primary screen, cell-based, poly I:C stimulus, luciferase, 10K MLSCN set (AID 602277;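 active means inhibition of the reporter signal at or above 50%; inactive means inhibition below 50%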). To be noted: HEK293-TLR3 RL24 IRF3 luciferase reporter, at 10 µM, stronger effect = higher value. (In a reporter assay the amount or activity of a reporter protein is the signal.)

What is called inhibition is the change of the read-out against control, counted positive when it falls. `CCOCCCNC(=O)Cn1ncc2c(=O)oc3ccccc3c21`: the cell count in assay [1] was determined as 651. The inhibition in assay [1] is -13.4% (inactive); in assay [3], -32.1% (inactive); in assay [7] it was 5.54% (inactive); in assay [8] it was 30.9% (inactive). In assay [2], the inhibition of aggregation is -20.1% (inactive). For the same compound, the results for the nuclei count in assay [2] and in assay [3] were 98.5% and 104%, respectively. Also, the fluorescence slope in assay [4] was -0.586 (inactive). Further, the NADPH fluorescence slope in assay [5] is -1.8e-05 (inactive). Further, the slope in assay [6] is 0.00598 (inactive).

With `COc1ccc(CC(=O)NC2CCN(CC(=O)Nc3ccc4c(c3)OCCO4)CC2)cc1OC`, the cell count in assay [1] is 635. Besides, the inhibition in assay [1] is -1.6% (inactive); in assay [3], -29.5% (inactive); in assay [7] it was 6.1% (inactive); in assay [8], -5.8% (inactive). Moreover, the inhibition of aggregation in assay [2] is -5.8% (inactive). The nuclei count in assay [2] was 88.5%; in assay [3] it was 111%. In addition, the fluorescence slope in assay [4] was -0.428 (inactive). Further, the NADPH fluorescence slope in assay [5] is -6.5e-06 (inactive). For the same compound, in assay [6], the slope was 0.00308 (inactive).

Take `O=C(O)c1cccc(NC(=O)C23CC4CC(C2)CC(n2cnc(Cl)n2)(C4)C3)c1`: the cell count in assay [1] is 571. Also, the inhibition is -24.4% (inactive) in assay [1], -14.3% (inactive) in assay [3], 9.34% (inactive) in assay [7] and 17.3% (inactive) in assay [8]. Further, the inhibition of aggregation in assay [2] was -15.8% (inactive). Moreover, the results for the nuclei count in assay [2] and in assay [3] were 108% and 115%, respectively. Also, the fluorescence slope in assay [4] is -0.506 (inactive). Moreover, the NADPH fluorescence slope in assay [5] is -1.2e-05 (inactive). In assay [6], the slope is 0.00606 (inactive).

In the case of `COc1c(C(=O)Nc2c(C)n(C)n(-c3ccccc3)c2=O)ccc2ccccc12`, the cell count in assay [1] came to 239. Besides, the inhibition is -1.7% (inactive) in assay [1], -68.7% (inactive) in assay [3], 6.79% (inactive) in assay [7] and 11.2% (inactive) in assay [8]. The inhibition of aggregation in assay [2] is 16.4% (inactive). The nuclei count in assay [2] was 63.2%; in assay [3], 117%. The fluorescence slope in assay [4] was -0.512 (inactive). Moreover, in assay [5], the NADPH fluorescence slope was -3.9e-05 (inactive). Besides, the slope in assay [6] is 0.00486 (inactive).

Take `CN1C(=O)CCC1(O)c1ccccc1` (centres undefined): in assay [1], the cell count came to 565. For the same compound, the inhibition in assay [1] was -9.2% (inactive); in assay [3], -51.3% (inactive); in assay [7], 11.4% (inactive); in assay [8] it was 38.2% (inactive). In assay [2], the inhibition of aggregation is 18.6% (inactive). For the same compound, the results for the nuclei count in assay [2] and in assay [3] were 54.1% and 103%, respectively. Further, in assay [4], the fluorescence slope was -0.392 (inactive). Also, the NADPH fluorescence slope in assay [5] is 1.8e-06 (inactive). Further, the slope in assay [6] is 0.00341 (inactive).

As for `O=C(Cn1cnc2c(cnn2-c2ccc(F)cc2)c1=O)N1CCCc2ccccc21`, the cell count in assay [1] turned out to be 427. The inhibition in assay [1] is 1.5% (inactive); in assay [3] it was -61.6% (inactive); in assay [7] it was 11.3% (inactive); in assay [8], 6.11% (inactive). Besides, the inhibition of aggregation in assay [2] was 2.1% (inactive). The nuclei count turned out to be 104% in assay [2] and 110% in assay [3]. The fluorescence slope in assay [4] was -0.628 (inactive). For the same compound, in assay [5], the NADPH fluorescence slope was -5.2e-05 (inactive). The slope in assay [6] is 0.00385 (inactive).

As to `CCOC(=O)c1csc(NC(=O)C2CCCCC2)n1`, the cell count in assay [1] was 706. Besides, the inhibition in assay [1] is -18.4% (inactive); in assay [3], -4.9% (inactive); in assay [7], -47.3% (inactive); in assay [8] it was -124% (inactive). In addition, in assay [2], the inhibition of aggregation was -10% (inactive). In addition, the nuclei count in assay [2] was 90.2%; in assay [3] it was 94.6%. For the same compound, the fluorescence slope in assay [4] is -0.419 (inactive). Further, the NADPH fluorescence slope in assay [5] is -0.000101 (inactive). The slope in assay [6] is 0.00464 (inactive).

As for `COCCOC(=O)C1=C(C)NC(=O)CC1c1cc2c(cc1Br)OCO2` (centres undefined), the cell count in assay [1] is 424. Moreover, the inhibition in assay [1] was 4.1% (inactive); in assay [3], -12.8% (inactive); in assay [7], 17.3% (inactive); in assay [8], 16.1% (inactive). Also, the inhibition of aggregation in assay [2] was 16.1% (inactive). Moreover, the nuclei count in assay [2] is 104%; in assay [3] it was 95.1%. In addition, the fluorescence slope in assay [4] was -0.395 (inactive). In addition, in assay [5], the NADPH fluorescence slope was -2.8e-05 (inactive). Further, the slope in assay [6] is 0.0043 (inactive).

Turning to `CCCOc1ccccc1NC(=O)c1c(-c2ccccc2)noc1C`, the cell count in assay [1] is 800. Further, the inhibition in assay [1] was 4.6% (inactive); in assay [3] it was -43.4% (inactive); in assay [7], 10.6% (inactive); in assay [8] it was 25.8% (inactive). The inhibition of aggregation in assay [2] was 8.8% (inactive). For the same compound, the nuclei count in assay [2] was 111%; in assay [3] it was 112%. Also, the fluorescence slope in assay [4] was -0.584 (inactive). Further, the NADPH fluorescence slope in assay [5] is -1.4e-05 (inactive). The slope in assay [6] was 0.00575 (inactive).

`CC1(C)CC(=O)C=C(Nc2ccc(OCC(F)(F)C(F)F)cc2)C1`: in assay [1], the cell count came to 362. Also, the inhibition is -0.3% (inactive) in assay [1], -43% (inactive) in assay [3], -8.49% (inactive) in assay [7] and -18.3% (inactive) in assay [8]. Further, in assay [2], the inhibition of aggregation was -25.2% (inactive). Moreover, the nuclei count was found to be 110% in assay [2] and 116% in assay [3]. In assay [4], the fluorescence slope is -0.324 (inactive). The NADPH fluorescence slope in assay [5] is -1.5e-05 (inactive). In addition, the slope in assay [6] was 0.00531 (inactive).

Turning to `Cc1nn(S(=O)(=O)N2CCCCC2)c(C)c1Br`, the cell count in assay [1] was determined as 335. The inhibition in assay [1] was 4% (inactive); in assay [3], -93.4% (inactive); in assay [7] it was 1.73% (inactive); in assay [8], 17.2% (inactive). In assay [2], the inhibition of aggregation was 10.9% (inactive). The nuclei count in assay [2] was 101%; in assay [3], 119%. For the same compound, the fluorescence slope in assay [4] was -0.291 (inactive). In assay [5], the NADPH fluorescence slope was -1.5e-05 (inactive). In addition, the slope in assay [6] is 0.00571 (inactive).

Regarding `Cc1ccnc(SCCn2c(N3CCCCC3)nc3c2c(=O)n(C)c(=O)n3C)n1`, in assay [1], the cell count came to 249. The inhibition in assay [1] was 4.4% (inactive); in assay [3], -49.1% (inactive); in assay [7] it was 10.1% (inactive); in assay [8], 36.5% (inactive). Moreover, the inhibition of aggregation in assay [2] was -9.4% (inactive). Further, the nuclei count came out at 93.5% in assay [2] and 107% in assay [3]. For the same compound, the fluorescence slope in assay [4] is -0.319 (inactive). The NADPH fluorescence slope in assay [5] is 1.8e-05 (inactive). Also, in assay [6], the slope is 0.00339 (inactive).

For `CN(CC(=O)NCCC1=CCCCC1)S(=O)(=O)c1ccc2c(c1)CCC(=O)N2`, the cell count in assay [1] worked out at 603. The inhibition in assay [1] is 16.1% (inactive); in assay [3] it was -110% (inactive); in assay [7], -4.9% (inactive); in assay [8], 16.8% (inactive). Further, the inhibition of aggregation in assay [2] is 19% (inactive). Further, the nuclei count in assay [2] is 111%; in assay [3], 141%. For the same compound, the fluorescence slope in assay [4] is -0.505 (inactive). Also, in assay [5], the NADPH fluorescence slope is 1.1e-05 (inactive). Moreover, the slope in assay [6] is 0.00584 (inactive).

In the case of `O=S(=O)(c1ccccc1)c1nc(-c2ccco2)oc1NCCCN1CCOCC1`, the cell count in assay [1] came out at 548. Moreover, the inhibition is 0% (inactive) in assay [1], -73.7% (inactive) in assay [3], 0.535% (inactive) in assay [7] and 4.26% (inactive) in assay [8]. Also, in assay [2], the inhibition of aggregation is -3% (inactive). Further, the nuclei count came out at 88.3% in assay [2] and 124% in assay [3]. Further, in assay [4], the fluorescence slope is -0.502 (inactive). Besides, in assay [5], the NADPH fluorescence slope is 1.1e-05 (inactive). Also, the slope in assay [6] was 0.0038 (inactive).
